Experimental findings from PubChem BioAssay AID602325 (NMMLSC, 2012) are described below.

Some of the results follow. Unmarked numbers belong to inactive results. Active and inactive are the calls of the source. Cut-off read from the data, not from the text of the source: active = inhibition above about 24%; inactive = the rest.

This assay relates to Botulinum neurotoxin type A light chain protease [Clostridium botulinum A str. ATCC 3502]. Kind of assay: BoNT/A light chain protease inhibitors, confirmation, biochemical, flow cytometry, cherry pick 2 (AID 602325). As to conditions: multiplex microsphere protease cleavage assay, at 10 µM, hits give high values.
With `O=C(CN1CCN(c2ccccc2O)CC1)NC(=O)NCc1ccccc1`, the inhibition was 1.6%.
With `CC(=O)OCCN(CCCn1c(-c2ccncc2)nc2ccccc21)c1nc(-c2ccc(C)cc2)cs1` the figure was 1.8%; with `Cc1cc2ccccc2n1CCNC(=O)COc1ccc2ccccc2c1`, 5.2%; with `Cc1ccc(CNC(=O)c2cccc3c2C(=O)c2ccc(N4CCC(C)CC4)cc2S3(=O)=O)cc1`, 8.9%.
Then `Cc1cc2cc(CNC(=O)c3ccc(S(=O)(=O)N4CCOCC4)cc3)ccc2[nH]1`, with 3.8%.
Then `O=C(OCC(=O)c1c[nH]c2ccccc12)c1cccc(O)c1`, with 1.5%; and `COc1ccc(-c2cc3c(c4c2ccn4C)C2CCC3C2)cn1` (stereo not drawn), with 25.2% (active); and `CCOc1ncccc1C(=O)OCC(=O)c1c[nH]c2ccccc12`, with 9.5%.
